Test results from the supplement of paper PMC11732987, “Enantioselective OTUD7B fragment discovery through chemoproteomics screening and high-throughput optimisation” (Communications Chemistry, 2025).
Values without a mark were called inactive.

Columns and labels:
Assay in all cases: log2 ratio of Biotin-Ahx-Ub-VS probe labelling (fragment/DMSO); higher = less target engagement (more negative = stronger competition), active = hit call of the paper (q ≤ 0.05, log2 ratio ≤ -1)
Settings in all cases: compound concentration: 200 uM; treatment time: 3 h
[1] = compound: CC(C)CN(C1CC1)C(=O)CCl
Procedure, shortened: (§1)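 HEK293T lysate (495 µg per sample, in Tris/CHAPS/IGEPAL buffer with protease inhibitors) was exposed in triplicate for 3 h to fragment at 200 µM or to vehicle, then to Biotin-Ahx-Ub-VS at 0.5 µM final for 1 h. Labelled DUBs were enriched on NeutrAvidin, digested with LysC and trypsin, and analysed by diaPASEF LC-MS/MS. Spectronaut label-free quantities were normalised to the global median, and values are average log2 ratios of fragment over vehicle from an unpaired t-test. Only proteins with ≥2 unique peptides were used.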

[2] = compound: CC(NC(=O)CCl)c1cccs1
Procedure, shortened: as §1

[3] = compound: CC1CCCCC1NC(=O)CCl
Procedure, shortened: as §1

[4] = compound: CC1CCCCN1C(=O)CCl
Procedure, shortened: as §1

[5] = compound: CC1CN(CC(C)O1)C(=O)CCl
Procedure, shortened: as §1

[6] = compound: CN(C1CCCCC1)C(=O)CCl
Procedure, shortened: as §1

[7] = compound: Cc1cc(NC(=O)CCl)no1
Procedure, shortened: as §1

[8] = compound: Cc1cccc(NC(=O)CCl)c1
Procedure, shortened: as §1

[9] = compound: Cc1nc(NC(=O)CCl)sc1C
Procedure, shortened: as §1

[10] = compound: Cc1nnc(NC(=O)CCl)s1
Procedure, shortened: as §1

[11] = compound: Cl.Cc1ncsc1CNC(=O)CCl
Procedure, shortened: as §1

[12] = compound: ClCC(=O)N1CCCCCCC1
Procedure, shortened: as §1

[13] = compound: ClCC(=O)NC(C1CC1)C1CC1
Procedure, shortened: as §1

[14] = compound: ClCC(=O)NC1(CCCC1)C#N
Procedure, shortened: as §1

[15] = compound: ClCC(=O)NCC1CCC1
Procedure, shortened: as §1

[16] = compound: ClCC(=O)NCC1CCCO1
Procedure, shortened: as §1

[17] = compound: ClCC(=O)NCc1ccco1
Procedure, shortened: as §1

[18] = compound: ClCC(=O)Nc1cccc(Cl)c1
Procedure, shortened: as §1

Chain of UniProt Q70EL1 (Q70EL1 whole entry): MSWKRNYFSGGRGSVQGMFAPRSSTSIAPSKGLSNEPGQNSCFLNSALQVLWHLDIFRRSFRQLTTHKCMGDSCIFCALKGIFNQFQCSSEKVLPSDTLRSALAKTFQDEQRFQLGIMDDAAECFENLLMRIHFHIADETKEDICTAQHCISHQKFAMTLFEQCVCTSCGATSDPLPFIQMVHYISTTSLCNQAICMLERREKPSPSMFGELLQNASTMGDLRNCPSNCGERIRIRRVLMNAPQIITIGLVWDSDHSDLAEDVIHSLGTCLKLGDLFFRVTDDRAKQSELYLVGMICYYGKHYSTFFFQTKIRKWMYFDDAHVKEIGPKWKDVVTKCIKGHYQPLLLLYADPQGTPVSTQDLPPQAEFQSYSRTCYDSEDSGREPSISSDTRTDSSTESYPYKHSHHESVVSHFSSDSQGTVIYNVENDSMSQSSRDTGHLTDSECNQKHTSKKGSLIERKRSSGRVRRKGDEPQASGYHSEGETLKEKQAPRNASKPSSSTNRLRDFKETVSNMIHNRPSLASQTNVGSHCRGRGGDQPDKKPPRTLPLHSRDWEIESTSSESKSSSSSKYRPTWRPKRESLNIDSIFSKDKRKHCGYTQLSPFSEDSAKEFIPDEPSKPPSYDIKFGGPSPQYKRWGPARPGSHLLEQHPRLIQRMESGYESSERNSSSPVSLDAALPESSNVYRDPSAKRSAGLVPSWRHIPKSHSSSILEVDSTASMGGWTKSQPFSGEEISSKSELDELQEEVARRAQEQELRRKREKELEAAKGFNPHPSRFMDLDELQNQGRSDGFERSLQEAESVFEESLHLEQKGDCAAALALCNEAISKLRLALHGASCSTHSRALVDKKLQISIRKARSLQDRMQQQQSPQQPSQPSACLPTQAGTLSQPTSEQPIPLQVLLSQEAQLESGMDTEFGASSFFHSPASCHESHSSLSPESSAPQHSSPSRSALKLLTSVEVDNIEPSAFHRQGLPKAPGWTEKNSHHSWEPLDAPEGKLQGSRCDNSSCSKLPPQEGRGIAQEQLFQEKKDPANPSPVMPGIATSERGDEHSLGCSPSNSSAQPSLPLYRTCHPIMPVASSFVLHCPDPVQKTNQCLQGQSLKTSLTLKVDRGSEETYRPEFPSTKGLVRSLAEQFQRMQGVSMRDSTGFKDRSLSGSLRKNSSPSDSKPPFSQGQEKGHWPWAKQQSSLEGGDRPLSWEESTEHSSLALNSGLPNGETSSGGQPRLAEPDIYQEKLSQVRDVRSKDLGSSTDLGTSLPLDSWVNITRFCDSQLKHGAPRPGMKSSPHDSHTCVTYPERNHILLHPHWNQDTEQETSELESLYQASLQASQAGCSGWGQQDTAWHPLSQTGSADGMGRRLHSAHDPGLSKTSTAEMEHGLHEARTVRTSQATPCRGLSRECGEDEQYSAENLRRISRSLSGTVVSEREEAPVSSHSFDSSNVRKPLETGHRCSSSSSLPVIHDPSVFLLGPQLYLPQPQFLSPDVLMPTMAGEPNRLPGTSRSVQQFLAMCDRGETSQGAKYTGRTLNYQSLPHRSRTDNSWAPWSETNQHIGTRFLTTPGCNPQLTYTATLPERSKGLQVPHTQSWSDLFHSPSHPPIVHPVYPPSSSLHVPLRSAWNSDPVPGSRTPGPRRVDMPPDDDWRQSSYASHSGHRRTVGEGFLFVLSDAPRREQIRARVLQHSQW
Chain of UniProt Q9P275 (Q9P275 whole entry): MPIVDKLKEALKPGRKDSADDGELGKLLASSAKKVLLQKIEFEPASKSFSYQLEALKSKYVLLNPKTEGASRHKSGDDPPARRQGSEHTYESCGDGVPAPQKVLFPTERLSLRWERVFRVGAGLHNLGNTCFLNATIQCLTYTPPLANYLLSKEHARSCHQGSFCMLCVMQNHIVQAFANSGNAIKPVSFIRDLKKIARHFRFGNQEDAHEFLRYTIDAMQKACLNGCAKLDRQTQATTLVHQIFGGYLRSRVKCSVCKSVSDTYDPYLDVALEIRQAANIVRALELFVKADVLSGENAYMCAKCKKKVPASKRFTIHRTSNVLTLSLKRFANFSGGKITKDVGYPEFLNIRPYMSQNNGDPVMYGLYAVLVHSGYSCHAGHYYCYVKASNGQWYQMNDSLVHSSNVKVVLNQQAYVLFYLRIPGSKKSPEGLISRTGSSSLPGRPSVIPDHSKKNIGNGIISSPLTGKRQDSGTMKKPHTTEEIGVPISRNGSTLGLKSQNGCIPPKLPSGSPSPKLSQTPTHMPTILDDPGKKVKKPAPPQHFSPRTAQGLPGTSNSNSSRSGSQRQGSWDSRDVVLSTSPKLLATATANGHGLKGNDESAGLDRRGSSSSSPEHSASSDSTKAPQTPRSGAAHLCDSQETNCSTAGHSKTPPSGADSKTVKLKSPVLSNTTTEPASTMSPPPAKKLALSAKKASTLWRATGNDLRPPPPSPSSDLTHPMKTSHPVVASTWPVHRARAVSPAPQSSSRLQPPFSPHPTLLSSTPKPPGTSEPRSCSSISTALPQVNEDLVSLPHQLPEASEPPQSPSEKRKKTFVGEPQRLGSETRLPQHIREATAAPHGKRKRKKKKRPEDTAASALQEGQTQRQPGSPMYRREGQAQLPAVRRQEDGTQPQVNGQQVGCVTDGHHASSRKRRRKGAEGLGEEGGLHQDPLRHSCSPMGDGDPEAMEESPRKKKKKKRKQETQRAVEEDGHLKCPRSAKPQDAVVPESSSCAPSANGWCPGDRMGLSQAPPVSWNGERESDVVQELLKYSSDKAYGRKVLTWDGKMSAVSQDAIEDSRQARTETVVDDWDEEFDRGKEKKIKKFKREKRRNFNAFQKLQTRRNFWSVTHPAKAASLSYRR
Chain of UniProt Q9UPT9 (Q9UPT9 whole entry): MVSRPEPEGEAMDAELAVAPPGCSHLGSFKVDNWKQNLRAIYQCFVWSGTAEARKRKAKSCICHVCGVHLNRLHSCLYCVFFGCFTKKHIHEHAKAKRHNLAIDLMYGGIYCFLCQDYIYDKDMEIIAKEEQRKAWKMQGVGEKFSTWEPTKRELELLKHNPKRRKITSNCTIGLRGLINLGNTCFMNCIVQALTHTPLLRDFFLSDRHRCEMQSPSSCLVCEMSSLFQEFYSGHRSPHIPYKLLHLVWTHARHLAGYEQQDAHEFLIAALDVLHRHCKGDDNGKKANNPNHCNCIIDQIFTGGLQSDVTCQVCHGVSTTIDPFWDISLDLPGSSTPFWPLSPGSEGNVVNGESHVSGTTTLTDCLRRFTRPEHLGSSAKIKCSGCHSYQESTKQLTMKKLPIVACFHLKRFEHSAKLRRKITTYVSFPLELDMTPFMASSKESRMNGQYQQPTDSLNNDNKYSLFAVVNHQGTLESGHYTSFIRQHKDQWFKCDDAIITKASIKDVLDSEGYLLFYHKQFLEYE
Chain of UniProt Q9UHP3 (Q9UHP3 whole entry): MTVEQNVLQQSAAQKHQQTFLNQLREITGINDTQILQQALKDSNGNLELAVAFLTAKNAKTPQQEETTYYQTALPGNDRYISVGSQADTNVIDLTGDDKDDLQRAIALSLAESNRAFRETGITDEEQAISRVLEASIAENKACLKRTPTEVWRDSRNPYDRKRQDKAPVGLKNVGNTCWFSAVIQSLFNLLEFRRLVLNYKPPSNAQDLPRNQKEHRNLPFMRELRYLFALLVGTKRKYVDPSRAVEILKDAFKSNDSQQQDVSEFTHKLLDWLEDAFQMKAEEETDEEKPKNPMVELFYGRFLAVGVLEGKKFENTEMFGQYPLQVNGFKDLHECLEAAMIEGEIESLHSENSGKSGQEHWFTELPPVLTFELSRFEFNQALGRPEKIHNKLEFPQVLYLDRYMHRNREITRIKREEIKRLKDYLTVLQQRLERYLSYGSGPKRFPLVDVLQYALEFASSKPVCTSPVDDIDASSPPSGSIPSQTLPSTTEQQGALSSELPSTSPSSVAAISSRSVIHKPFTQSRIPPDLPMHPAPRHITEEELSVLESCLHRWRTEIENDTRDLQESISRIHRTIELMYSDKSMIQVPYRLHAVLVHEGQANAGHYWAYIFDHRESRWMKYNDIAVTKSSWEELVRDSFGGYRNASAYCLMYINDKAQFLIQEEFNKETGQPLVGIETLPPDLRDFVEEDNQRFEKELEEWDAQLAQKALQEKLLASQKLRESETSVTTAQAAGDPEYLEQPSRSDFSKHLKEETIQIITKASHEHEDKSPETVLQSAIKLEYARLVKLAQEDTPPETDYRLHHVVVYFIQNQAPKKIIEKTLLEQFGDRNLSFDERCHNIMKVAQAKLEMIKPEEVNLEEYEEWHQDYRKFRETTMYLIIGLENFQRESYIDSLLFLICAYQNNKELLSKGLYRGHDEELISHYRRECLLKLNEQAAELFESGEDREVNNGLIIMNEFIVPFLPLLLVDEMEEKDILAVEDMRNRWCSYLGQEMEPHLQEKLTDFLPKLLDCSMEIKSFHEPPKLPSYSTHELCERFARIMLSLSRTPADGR
Chain of UniProt Q8N6M0 (Q8N6M0 whole entry): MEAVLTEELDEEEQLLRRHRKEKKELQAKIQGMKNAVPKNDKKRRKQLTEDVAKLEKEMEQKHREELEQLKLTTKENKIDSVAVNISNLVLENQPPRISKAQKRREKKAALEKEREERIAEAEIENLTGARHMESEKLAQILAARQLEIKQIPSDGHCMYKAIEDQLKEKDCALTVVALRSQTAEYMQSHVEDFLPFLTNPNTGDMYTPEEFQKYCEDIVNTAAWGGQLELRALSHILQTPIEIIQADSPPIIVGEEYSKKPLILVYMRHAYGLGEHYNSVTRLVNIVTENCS
Chain of UniProt O00303 (O00303 whole entry): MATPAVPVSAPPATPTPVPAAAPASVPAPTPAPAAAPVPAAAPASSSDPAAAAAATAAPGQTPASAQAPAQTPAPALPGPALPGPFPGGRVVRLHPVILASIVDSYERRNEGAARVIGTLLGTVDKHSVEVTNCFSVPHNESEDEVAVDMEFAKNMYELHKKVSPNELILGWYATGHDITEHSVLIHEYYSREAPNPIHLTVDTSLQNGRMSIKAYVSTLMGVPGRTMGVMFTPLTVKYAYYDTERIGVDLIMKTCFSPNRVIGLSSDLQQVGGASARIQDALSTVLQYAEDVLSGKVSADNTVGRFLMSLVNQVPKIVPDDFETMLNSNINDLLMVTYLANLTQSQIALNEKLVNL

Target | log2 ratio of Biotin-Ahx-Ub-VS probe labelling [1] | log2 ratio of Biotin-Ahx-Ub-VS probe labelling [2] | log2 ratio of Biotin-Ahx-Ub-VS probe labelling [3] | log2 ratio of Biotin-Ahx-Ub-VS probe labelling [4] | log2 ratio of Biotin-Ahx-Ub-VS probe labelling [5] | log2 ratio of Biotin-Ahx-Ub-VS probe labelling [6] | log2 ratio of Biotin-Ahx-Ub-VS probe labelling [7] | log2 ratio of Biotin-Ahx-Ub-VS probe labelling [8] | log2 ratio of Biotin-Ahx-Ub-VS probe labelling [9] | log2 ratio of Biotin-Ahx-Ub-VS probe labelling [10] | log2 ratio of Biotin-Ahx-Ub-VS probe labelling [11] | log2 ratio of Biotin-Ahx-Ub-VS probe labelling [12] | log2 ratio of Biotin-Ahx-Ub-VS probe labelling [13] | log2 ratio of Biotin-Ahx-Ub-VS probe labelling [14] | log2 ratio of Biotin-Ahx-Ub-VS probe labelling [15] | log2 ratio of Biotin-Ahx-Ub-VS probe labelling [16] | log2 ratio of Biotin-Ahx-Ub-VS probe labelling [17] | log2 ratio of Biotin-Ahx-Ub-VS probe labelling [18]
YOD1 (UniProt Q5VVQ6) | 0.253 | 0.0444 | 0.0365 | -0.412 | -0.152 | 0.18 | -0.323 | -0.308 | 0.241 | -0.155 | -0.266 | 0.106 | -0.0299 | 0.0345 | 0.0106 | 0.189 | 0.0867 | -0.836
USP34 (UniProt Q70CQ2) | -0.0417 | -0.172 | -0.119 | -0.00177 | -0.247 | -0.0987 | -0.256 | -0.0637 | -0.0566 | -0.451 | -0.0758 | -0.0409 | -0.194 | -0.0189 | 0.000583 | 0.219 | -0.146 | -0.774
USP15 (UniProt Q9Y4E8) | -0.00677 | 0.017 | -0.0215 | -0.269 | -0.339 | -0.338 | -0.104 | -0.325 | -0.245 | -0.374 | -0.116 | -0.163 |  | -0.364 | -0.255 | 0.0921 | -0.327 | -0.77
EIF3F (UniProt O00303) | -0.0929 | -0.197 | -0.16 | -0.0889 | -0.424 | -0.158 | -0.0386 | -0.0785 | 0.0404 | -0.0892 | -0.495 | -0.124 |  | -0.132 | -0.235 | 0.0109 | 0.0785 | -0.0247
OTUD4 (UniProt Q01804) | 0.0776 | -0.761 | -0.763 | -0.46 | -0.413 | -0.109 | 0.0839 | -0.0534 | -0.136 | 0.02 | -0.0939 | -0.131 |  | -2.71 (active) | -0.397 | 0.0366 | -0.354 | -0.972
OTUD5 (UniProt Q96G74) | -0.09 | 0.0244 | -0.556 | -0.67 | -0.615 | -0.0917 | -0.331 | -0.13 | -0.315 | -0.685 | -0.104 | -0.27 | -0.0756 | -0.519 | -0.238 | -0.0992 | -0.442 | -0.995
ALG13 (UniProt Q9NP73) | 0.0397 | -0.0404 | -1.07 | 0.242 | 0.125 | -0.757 | -0.0979 | 0.249 | 0.182 | -0.152 | -0.305 | -0.0228 |  | 0.017 | 0.00528 | 0.149 | -0.6 | 0.292
USP8 (UniProt P40818) | 0.058 | -0.288 | -0.13 | -0.147 | -0.531 | -0.314 | -0.16 | -0.0703 | -0.125 | -0.197 | -0.245 | -0.233 |  | -0.572 | -0.442 | 0.167 | -0.538 | -0.963
OTUD6B (UniProt Q8N6M0) | 0.0114 | -0.285 | 0.0184 | -0.269 | -0.538 | -0.0327 | -0.167 | -0.274 | -0.338 | -0.283 | -0.0694 | -0.286 |  | -0.29 | -0.356 | 0.00691 | -0.225 | -1.19 (active)
VCPIP1 (UniProt Q96JH7) | -0.221 | -1.63 (active) | -0.946 | -0.492 | -0.305 | -0.056 | -1.46 (active) | -1.21 (active) | -0.628 | -0.412 | -1.34 (active) | -0.205 |  | -0.518 | -0.707 | -0.226 | -0.695 | -2.08 (active)
USP36 (UniProt Q9P275) | -0.165 | 0.124 | -0.354 | -0.058 | -0.116 | -0.0255 | -0.0892 | -0.141 | -0.166 | -0.233 | 0.171 | -0.19 |  | -0.191 | -0.134 | -0.189 | -0.185 | -0.132
USP54 (UniProt Q70EL1) | 0.0698 | 0.582 | 0.646 | 0.245 | 0.658 | 0.179 | 0.204 | 0.439 | 0.226 | 0.528 | 0.34 | -0.205 |  | 0.194 | 0.336 | 0.0874 | 0.439 | 0.681
USP46 (UniProt P62068) | -0.0299 | -0.0303 | 0.206 | -0.116 | -0.0331 | -0.248 | -0.103 | -0.0865 | -0.0696 | -0.323 | 0.0828 | -0.198 |  | 0.0653 | 0.0564 | 0.118 | 0.0832 | -0.509
USP25 (UniProt Q9UHP3) | -0.0734 | -0.0952 | -0.722 | -0.62 | -0.368 | 0.0415 | -0.392 | -0.444 | -0.307 | -0.446 | -0.133 | -0.102 |  | -0.276 | -0.149 | 0.0208 | -0.419 | -1.21 (active)
USP16 (UniProt Q9Y5T5) | -0.505 | -0.513 | 0.199 | -0.203 | -0.306 | -0.171 | -0.735 | -0.611 | -0.0917 | -0.476 | 0.128 | -0.675 |  | -0.0851 | -0.131 | -0.506 | -0.128 | -0.24
USP4 (UniProt Q13107) | 0.153 | 0.162 | -0.162 | -0.204 | -0.321 | -0.349 | -0.155 | -0.256 | 0.0368 | -0.309 | -0.0374 | -0.0039 |  | -0.169 | 0.0544 | 0.132 | -0.0646 | -0.558
USP9X (UniProt Q93008) | -0.0684 | -0.269 | -0.142 | -0.264 | -0.347 | -0.336 | -0.0452 | -0.0218 | -0.239 | -0.36 | -0.111 | 0.0487 |  | -0.264 | -0.191 | -0.0136 | -0.446 | -0.734
USP22 (UniProt Q9UPT9) | 0.0555 | 0.184 | -0.0563 | 0.000369 | 0.0274 | 0.0658 | -0.433 | -0.357 | -0.117 | 0.0632 | 0.00275 | -0.145 |  | 0.0376 | 0.219 | -0.0487 | 0.0686 | -0.655
